# Most compounds without a hit are left out; they make up all but 1.4% or so of the library.
# BRCA1 expr act: increases BRCA1 expression; MCF7-BRCA1-FFLuc reporter, luminescence, 48 h; response scale: scaled: vehicle 0%, 10 µM genistein 100%; Potency, µM (top dose mostly 46.1 µM), for the others: at the top dose activation, actives largely listed as activators; 380,000 tested, 1.1% active; also: potency is read from the fitted curve at half-maximal effect; nearly all actives have a fitted effect of over 80% in size
#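 Luminescence from a BRCA1-driven firefly luciferase in MCF7 cells was read after 48 h compound exposure at 37 C. Data normalized against DMSO and a 10microM genistein activation control, then curve-fitted across the titration.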
# N370S GC mod: inhibits or activates N370S mutant glucocerebrosidase; P04062; N370S GC spleen homogenate, 4MU-glucoside fluorescence; Potency, µM (series often up to 59.4 µM), for inactives: at the highest dose activity change, negative = inhibition, actives largely listed as inhibitors; 330,000 tested, 0.092% active;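 also: potency is read from the fitted curve at half-maximal effect; 0% = full enzyme activity and -100% = no enzyme basal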
# TSHR antagonist: blocks TSH signaling through the human TSH receptor. TSHR-expressing cells, TSH-stimulated cAMP HTRF, 2 h; stronger effect = lower value. activity change, negative = inhibition, % at 11.5 µM. 330,000 tested, 0.2% active. AID 504810;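 active = activity change below a set negative limit, meaning inhibition stronger than a set level, cut at about -70% in these data; inconclusive = activity change between two set negative limits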; also: % is scaled to controls: 0 for no effect and ±100 for the full control effect
#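 Freshly harvested TSHR cells receive pin-tooled compound, then EC80 TSH at 4nM final. After 2 hours at 37 deg C, antibody in lysis buffer and cAMP-d2 are added; 30 minutes at ambient temperature precede the HTRF read.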
# GLS inhibitor: glutaminase GLS (human) inhibition | O94925 | GLS enzymatic activity, qHTS titration | Potency, µM (top dose mostly 45.5 µM), for the others: at the highest dose activity change, negative = inhibition, usual class: inhibitors | 410,000 tested, 0.21% active; also: potency is read from the fitted curve at half-maximal effect; % is scaled to controls: 0 for no effect and ±100 for the full control effect
# Target sequence (O94925 whole entry, looked up): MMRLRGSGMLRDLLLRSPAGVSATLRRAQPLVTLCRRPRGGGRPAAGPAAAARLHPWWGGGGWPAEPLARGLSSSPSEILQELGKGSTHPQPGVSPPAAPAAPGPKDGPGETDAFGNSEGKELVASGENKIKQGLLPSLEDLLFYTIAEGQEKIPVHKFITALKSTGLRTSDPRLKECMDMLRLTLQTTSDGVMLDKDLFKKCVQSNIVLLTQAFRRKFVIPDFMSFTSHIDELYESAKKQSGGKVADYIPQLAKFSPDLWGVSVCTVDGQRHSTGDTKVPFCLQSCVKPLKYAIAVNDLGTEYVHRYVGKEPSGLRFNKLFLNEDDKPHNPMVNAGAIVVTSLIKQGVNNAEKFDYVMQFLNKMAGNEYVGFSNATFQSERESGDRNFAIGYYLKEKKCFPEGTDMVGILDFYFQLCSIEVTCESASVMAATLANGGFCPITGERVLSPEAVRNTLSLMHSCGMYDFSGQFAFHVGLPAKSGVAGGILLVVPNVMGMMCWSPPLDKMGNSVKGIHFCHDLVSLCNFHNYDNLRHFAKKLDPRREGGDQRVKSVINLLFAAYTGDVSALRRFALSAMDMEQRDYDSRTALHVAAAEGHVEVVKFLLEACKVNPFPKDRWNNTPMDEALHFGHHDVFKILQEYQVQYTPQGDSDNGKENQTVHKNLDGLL
#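 Enzyme dispensed in phosphate buffer (45 mM, pH 8.2, 0.02% Tween-20), compounds pinned in, then 1 mM L-glutamine solution and the glutamate oxidase–HRP–Amplex Red mix added; fluorescence read immediately and again after 30 min at room temperature.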
# TCR activator: T cell receptor activation. primary human leukocytes, anti-CD3, IL-2 HTRF, 48 h. Potency, µM (highest dose often 9.22 µM), inactives show at the top dose activation of IL-2 secretion, most hits filed as activators. 330,000 tested, under 10 active. AID 504894; also: % of control where 0% means no effect
#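 Activity was scored as IL-2 release from primary human leukocytes given only a TCR signal (a-CD3 beads) plus compound for 48 hr. Detection used a two-antibody HTRF format read at 665nm.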
# p53 reactivation: re-activators of mutant p53; Potency, µM (titrated, usually from 92.2 µM), inactives show at the top dose activity change, positive = activation, usual class: activators; H1299 p53-A138V BP100-luciferase reporter, luminescence, 24 h; AID 504706; 320,000 tested, 0.063% active; also: potency is read from the fitted curve at half-maximal effect; % of control where 0% means no effect; nearly all actives have a fitted effect of over 45% in size
#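 p53-null H1299 cells stably carrying temperature-sensitive p53-A138V and a BP100-luciferase reporter were pinned with compounds (4-point, 1:5 series) and held 24 hrs at 37 deg C. Luminescence was read 10 min after detection reagent.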
# Starred values were filed as active, the others as inactive; ? = inconclusive; . = no result shown; [ ] = another dose, or the depositor's remark. Unless noted, calls follow the shape of the dose curve; as a rule, active = well fitted curve in the direction sought with a large enough effect; inconclusive = small, poorly fitted or top-dose-only effect, or another doubt; inactive = no such curve, though single readings can be large; an effect the other way counts as inactive or inconclusive.
SMILES,BRCA1 expr act,N370S GC mod,TSHR antagonist,GLS inhibitor,TCR activator,p53 reactivation
COc1ccccc1C(=O)Nc1ccc(N2CCN(S(C)(=O)=O)CC2)cc1,11µM*,1%,2,31%,.,6%
O=C(Nc1ccc2ncccc2c1)Nc1ccc2ncccc2c1,?,-5%,-11,-14%,-12%,8%
Cn1c(N2CCCC2)nc2c1c(=O)n(Cc1ccc(Cl)cc1)c(=O)n2C,-32%,22%,-4,13µM*,2%,6%
c1ccc(Oc2cc(-c3ccccc3)nc(-c3ccccc3)n2)cc1,-13%,3%,16,6%,-1%[46.1 µM],10%
c1ccc(-c2nnc(-c3ccncc3)o2)cc1,11µM*,20%,-2,-4%,0%,21%
Cc1cc(Br)ccc1NC(=O)c1cn(C2CCCC2)c(=O)c2c1c1ccccc1n2C,.,.,.,-4%,.,.
COc1ccc(Cn2nnnc2C(c2ccccn2)N2CCN(c3ccc(O)cc3)CC2)cc1 (stereo not drawn),2%,.,.,.,.,.
CCC(/C=C1\Sc2ccc(OC)cc2N1CCO)=C\c1sc2ccc(OC)cc2[n+]1CCO,-74%,-17%,3,16%,13µM*,-4%
O=C1/C(=C/c2cccc([N+](=O)[O-])c2)CCc2ccccc21,-23%,11%,-9,6%,0%[46.1 µM],?
Cc1ccccc1CS(=O)(=O)c1ncc(Cl)c(C(=O)Nc2ccc(F)cc2)n1,-80%,2%,-74*,9%,4%,-28%
CC(C)C(=O)NNc1nc2ccccc2s1,8.9µM*,5%,3,-7%,5%,14%
COc1ccc(CC(=O)OCC(=O)c2ccc[nH]2)cc1,-7%,.,19,-7%,-2%,13%
NS(=O)(=O)c1ccc(CNc2ccc3ccccc3n2)cc1,8.9µM*,-4%,-11,1%,-11%,20%
Fc1ccccc1COc1ccc(/C=N/n2cnnc2)cc1,10µM*,-19%,9,4%,-7%,-6%
CCc1ccc(C(=O)NC2CCCCC2)s1,3.5µM*,2%,-9,-2%,.,?
O=C1CC[C@H](C(=O)N[C@@H]2C[C@H]2c2ccccc2)N1,.,.,.,19%,.,.
CC(C)(C)c1nnc(NC(=O)COc2ccc3c(c2)OCO3)s1,2.5µM*,-2%,11,-6%,-7%,?
CCCc1nnc(NC(=O)CCC(=O)Nc2ccc(Cl)cc2)s1,-1%,-16%,15,0%,13%,7%
COC(=O)c1sccc1S(=O)(=O)N1CCN(c2cccc(C)c2)C(C)C1 (stereo not drawn),.,.,.,18%,.,.
Cc1cccc2c1-c1sc(C(=O)N3CCCCC3)cc1CO2,6.3µM*,-19%,-7,4%,5%,.
O=C(Nc1ccc2c(c1)OCO2)c1c(F)cccc1F,4.5µM*,-2%,-5,4%,-21%,?
COc1cc(C(=O)Nc2ccc3c(c2)OCCO3)ccc1OC(F)F,11µM*,-9%,5,1%,.,?
O=C(O)C1C2C=CC(C2)C1C(=O)Nc1ccc2c(c1)OCCO2 (stereo not drawn),11%,8%,-12,2%,.,6%
O=Cc1ccc(C(=O)OCC(=O)N2CCCC2)cc1,9%,-10%,-9,-1%,-15%,7%
O=C(/C=C/c1cccs1)N1CCCCC1,?,13%,-5,-11%,0%,4%
SMILES,BRCA1 expr act,N370S GC mod,TSHR antagonist,GLS inhibitor,TCR activator,p53 reactivation
O=S(=O)(O)c1cc(O)c2c(O)c(N=Nc3cc(Cl)ccc3O)c(S(=O)(=O)O)cc2c1,-44%,-9%,-3,25%,10%,-12%
Brc1ccc(NC2=Nc3ccccc3CC2)cc1,8.9µM*,-3%,9,?,.,?
Cn1c(=O)n(Cc2ccccc2)c(=O)c2c1nc1n2CCS1,-12%,-1%,-5,11µM*,-2%,-4%
Nc1nc2nc(-c3ccccc3)cc(=O)n2[nH]1,-31%,-4%,6,4%,3%,-1%
O=C(N/N=C1\CCc2ccccc21)c1ccccc1Cl,2µM*,7%,2,-2%,8%[46.1 µM],?
COc1ccc(NC(=O)Nc2sc3nc4n(c(=O)c3c2C)CCC(C)CC4)cc1OC (stereo not drawn),.,.,.,-1%,.,.
Cc1cccc(-c2nnc(-c3ccc(N)cc3)o2)c1,?,11%,-3,19%,-19%,?
Cc1csc(NC(=O)CSc2nc(C)cs2)n1,20%,-16%,8,6%,2%,?
COc1ccc2cc(/C=C3\SC(=S)NC3=O)c(N3CCOCC3)nc2c1,-80%,-8%,-80*,?,3%[46.1 µM],-1%
CC(=O)Nc1ccc(C(=O)COC(=O)C2CC2C)c(F)c1 (stereo not drawn),6.3µM*,-1%,-1,2%,-3%,?
O=C(N/N=C/c1sc2ccccc2c1O)c1cccc2ccccc12,-76%,-14%,3,?,4%[46.1 µM],?
O=S(=O)(Nc1ccc(-c2nc3cccnc3s2)cc1)c1ccccc1F,10µM*,?,-8,1%,-9%,18%
O=C(Cc1ccccc1)NCC(=O)OCC(=O)c1ccc2ccccc2c1,-13%,.,.,.,.,.
Cc1ccc(S(=O)(=O)N2CCN(c3nc(-c4cscn4)nc4ccccc34)CC2)cc1,0%,.,.,.,.,.
C=CCc1c(C)nc(-c2ccccc2)nc1N/N=C/c1ccncc1,17%,?,-14,19%,0%,10%
Cc1ccc(-c2cc(C(=O)Nc3cc(C)ccc3O)no2)cc1,1.1µM*,2%,-12,-2%,2%,4%
CCCCn1c(SCC(=O)c2ccccc2)nc2sc3c(c2c1=O)CCCC3,.,.,.,-15%,.,.
Cc1cc(Oc2ccccc2)nc(C#N)n1,19%,.,.,.,.,.
Cc1ccc2c(c1)cc(C(=O)NCc1ccc(F)cc1)n2C,.,.,.,5%,.,.
COC(=O)c1ccccc1NC(=O)C1=CC(c2ccc(C)cc2)=NS(=O)(=O)N1C,.,.,.,1%,.,.
Cc1cc(C)n(-c2nc(C)c(C)c(=O)n2CC(=O)Nc2cccc([N+](=O)[O-])c2)n1,.,.,.,-10%,.,.
